# Data from ChEMBL document CHEMBL5724796, “Tm Shift (DSF) assay results for EUbOPEN Chemogenomics Library” (2024).
# What was measured:
# Details in all cases: Compound concentration 20.0 uM
# [1] = molecular target: Tyrosine-protein kinase ABL1 (Homo sapiens) (UniProt P00519)
# [2] = molecular target: Bromodomain-containing protein 4 (Homo sapiens) (UniProt O60885)
# [3] = molecular target: Cyclin-dependent kinase 2 (Homo sapiens) (UniProt P24941)
# [4] = molecular target: Casein kinase I isoform delta (Homo sapiens) (UniProt P48730)
# [5] = molecular target: Glycogen synthase kinase-3 beta (Homo sapiens) (UniProt P49841)
# [6] = molecular target: Mitogen-activated protein kinase 1 (Homo sapiens) (UniProt P28482)
# [7] = molecular target: T1, Aurora kinase A (Homo sapiens) (UniProt O14965)
# T1 sequence (whole entry): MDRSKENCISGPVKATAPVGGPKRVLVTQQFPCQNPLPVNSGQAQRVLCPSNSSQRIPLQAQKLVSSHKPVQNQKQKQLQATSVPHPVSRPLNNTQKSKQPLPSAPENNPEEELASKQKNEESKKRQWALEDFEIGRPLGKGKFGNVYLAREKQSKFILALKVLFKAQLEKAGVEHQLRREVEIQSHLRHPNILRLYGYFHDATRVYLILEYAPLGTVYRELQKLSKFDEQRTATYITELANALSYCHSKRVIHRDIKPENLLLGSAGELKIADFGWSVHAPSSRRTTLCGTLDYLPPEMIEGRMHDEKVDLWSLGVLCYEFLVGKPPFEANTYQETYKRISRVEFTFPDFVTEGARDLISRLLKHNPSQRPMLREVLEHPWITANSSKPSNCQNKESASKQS
# [8] = molecular target: T2, Transcription intermediary factor 1-alpha (Homo sapiens) (UniProt O15164)
# T2 sequence (whole entry): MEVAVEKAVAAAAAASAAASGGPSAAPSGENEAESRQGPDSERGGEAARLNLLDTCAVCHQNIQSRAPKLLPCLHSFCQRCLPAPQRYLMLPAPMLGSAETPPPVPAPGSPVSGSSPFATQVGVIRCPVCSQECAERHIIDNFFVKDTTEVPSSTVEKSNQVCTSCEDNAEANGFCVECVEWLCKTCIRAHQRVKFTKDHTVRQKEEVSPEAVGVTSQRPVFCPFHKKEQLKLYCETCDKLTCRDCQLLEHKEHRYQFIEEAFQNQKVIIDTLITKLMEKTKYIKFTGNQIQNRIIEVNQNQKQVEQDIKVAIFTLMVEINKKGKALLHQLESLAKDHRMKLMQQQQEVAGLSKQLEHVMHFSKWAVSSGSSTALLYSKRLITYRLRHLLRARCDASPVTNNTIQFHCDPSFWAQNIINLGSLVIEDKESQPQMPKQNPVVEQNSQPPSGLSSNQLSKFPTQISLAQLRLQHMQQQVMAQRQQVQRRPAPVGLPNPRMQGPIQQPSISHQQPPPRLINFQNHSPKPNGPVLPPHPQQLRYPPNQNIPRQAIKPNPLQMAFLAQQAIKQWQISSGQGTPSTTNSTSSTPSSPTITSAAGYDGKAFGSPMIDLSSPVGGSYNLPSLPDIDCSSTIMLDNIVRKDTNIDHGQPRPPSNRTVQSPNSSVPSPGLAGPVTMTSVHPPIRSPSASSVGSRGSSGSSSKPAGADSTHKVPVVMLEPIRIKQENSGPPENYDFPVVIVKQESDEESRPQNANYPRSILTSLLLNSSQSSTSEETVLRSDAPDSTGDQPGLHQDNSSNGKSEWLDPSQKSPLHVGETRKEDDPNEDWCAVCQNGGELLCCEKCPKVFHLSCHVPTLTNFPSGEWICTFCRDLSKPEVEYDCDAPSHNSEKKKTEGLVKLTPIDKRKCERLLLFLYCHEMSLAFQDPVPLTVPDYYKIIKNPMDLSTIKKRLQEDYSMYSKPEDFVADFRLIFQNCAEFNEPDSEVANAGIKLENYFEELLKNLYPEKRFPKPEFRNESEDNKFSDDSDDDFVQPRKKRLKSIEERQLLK
# Sequence of Casein kinase I isoform delta (Homo sapiens) (P48730 whole entry, looked up, canonical isoform): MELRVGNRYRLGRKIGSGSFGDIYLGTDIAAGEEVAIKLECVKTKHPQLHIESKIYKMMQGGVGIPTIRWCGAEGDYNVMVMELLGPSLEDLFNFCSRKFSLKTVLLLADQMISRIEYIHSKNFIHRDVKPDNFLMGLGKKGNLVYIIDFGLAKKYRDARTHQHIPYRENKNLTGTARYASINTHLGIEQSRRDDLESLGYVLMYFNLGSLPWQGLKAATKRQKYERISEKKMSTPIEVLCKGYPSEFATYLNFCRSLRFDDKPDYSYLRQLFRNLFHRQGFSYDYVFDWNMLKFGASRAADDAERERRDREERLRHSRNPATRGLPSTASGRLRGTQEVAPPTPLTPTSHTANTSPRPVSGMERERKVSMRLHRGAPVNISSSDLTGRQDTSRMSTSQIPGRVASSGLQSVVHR
# Sequence of Tyrosine-protein kinase ABL1 (Homo sapiens) (P00519 whole entry): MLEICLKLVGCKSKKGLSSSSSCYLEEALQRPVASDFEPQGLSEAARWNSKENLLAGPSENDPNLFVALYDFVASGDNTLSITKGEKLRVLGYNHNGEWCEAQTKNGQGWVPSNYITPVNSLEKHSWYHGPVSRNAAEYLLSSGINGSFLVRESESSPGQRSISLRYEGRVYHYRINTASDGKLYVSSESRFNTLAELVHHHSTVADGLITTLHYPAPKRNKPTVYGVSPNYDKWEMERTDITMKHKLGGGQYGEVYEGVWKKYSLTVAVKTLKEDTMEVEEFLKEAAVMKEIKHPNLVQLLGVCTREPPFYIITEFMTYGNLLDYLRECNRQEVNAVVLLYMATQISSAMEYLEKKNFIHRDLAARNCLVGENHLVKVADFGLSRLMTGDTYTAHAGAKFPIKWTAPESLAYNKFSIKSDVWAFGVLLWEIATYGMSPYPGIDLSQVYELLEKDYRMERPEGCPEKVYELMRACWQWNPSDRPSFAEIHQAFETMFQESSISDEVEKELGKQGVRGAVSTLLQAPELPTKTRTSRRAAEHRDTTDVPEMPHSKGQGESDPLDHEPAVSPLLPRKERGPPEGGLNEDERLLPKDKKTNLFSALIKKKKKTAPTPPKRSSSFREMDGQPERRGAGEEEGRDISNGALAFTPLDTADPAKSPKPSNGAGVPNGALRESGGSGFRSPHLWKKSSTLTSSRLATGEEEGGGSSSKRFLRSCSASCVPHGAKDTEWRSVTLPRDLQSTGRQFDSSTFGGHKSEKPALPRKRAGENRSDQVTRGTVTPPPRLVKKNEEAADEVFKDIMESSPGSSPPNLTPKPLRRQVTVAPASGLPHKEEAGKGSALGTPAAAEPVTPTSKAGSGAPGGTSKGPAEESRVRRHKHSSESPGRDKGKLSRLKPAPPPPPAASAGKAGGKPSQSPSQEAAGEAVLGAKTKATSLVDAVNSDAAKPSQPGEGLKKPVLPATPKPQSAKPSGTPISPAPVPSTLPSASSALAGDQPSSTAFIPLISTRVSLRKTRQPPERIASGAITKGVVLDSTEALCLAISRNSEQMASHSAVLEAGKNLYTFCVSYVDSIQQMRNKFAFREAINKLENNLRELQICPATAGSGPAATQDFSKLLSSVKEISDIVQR
# Sequence of Glycogen synthase kinase-3 beta (Homo sapiens) (P49841 whole entry, looked up): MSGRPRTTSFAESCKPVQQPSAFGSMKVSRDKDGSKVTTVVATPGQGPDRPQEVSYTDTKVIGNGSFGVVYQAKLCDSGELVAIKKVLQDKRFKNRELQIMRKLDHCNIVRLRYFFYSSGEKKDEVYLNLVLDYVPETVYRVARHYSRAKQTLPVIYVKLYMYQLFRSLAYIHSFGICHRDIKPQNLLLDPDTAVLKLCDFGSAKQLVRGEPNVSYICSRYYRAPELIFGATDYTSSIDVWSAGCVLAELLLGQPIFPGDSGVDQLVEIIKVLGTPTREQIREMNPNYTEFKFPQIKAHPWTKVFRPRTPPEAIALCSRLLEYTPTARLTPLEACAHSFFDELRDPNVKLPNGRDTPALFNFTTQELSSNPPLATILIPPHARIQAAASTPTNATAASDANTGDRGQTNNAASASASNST
# Sequence of Mitogen-activated protein kinase 1 (Homo sapiens) (P28482 whole entry): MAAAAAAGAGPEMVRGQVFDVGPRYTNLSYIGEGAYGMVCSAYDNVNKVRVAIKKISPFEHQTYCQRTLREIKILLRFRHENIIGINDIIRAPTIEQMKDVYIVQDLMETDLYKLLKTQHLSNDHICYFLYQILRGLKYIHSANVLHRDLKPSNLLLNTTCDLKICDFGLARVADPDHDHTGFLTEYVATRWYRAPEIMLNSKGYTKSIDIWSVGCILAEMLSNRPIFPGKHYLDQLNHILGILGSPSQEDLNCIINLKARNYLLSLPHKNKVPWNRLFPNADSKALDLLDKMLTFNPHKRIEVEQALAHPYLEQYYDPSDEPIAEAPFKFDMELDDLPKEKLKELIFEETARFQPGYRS
SMILES,ΔTm [1] [°C],ΔTm [2] [°C],ΔTm [3] [°C],ΔTm [4] [°C],ΔTm [5] [°C],ΔTm [6] [°C],ΔTm [7] [°C],ΔTm [8] [°C]
CCc1oc2ccccc2c1C(=O)c1cc(Br)c(O)c(Br)c1,0.11,-6.7,-2.31,-9.78,0,-2.33,0.35,0
Cn1c(OC[C@H]2CC[C@H](C(F)(F)F)CC2)nn2c(C3CCOCC3)ncc2c1=O,0.42,-3.44,-0.19,-0.45,0.18,0.06,-2.37,-1.13
CC(C)c1cc(C(=O)N2CC[C@@H](NC(=O)C3CC3)C2)[nH]n1,0.79,-3.2,0.06,-0.08,-0.75,0.08,-2.47,1.07
Nc1ncnc2c1ncn2[C@@H]1O[C@H](C[C@@H](N)CC[C@H](N)C(=O)O)[C@@H](O)[C@H]1O,0.31,-2.03,-0.94,0.18,-1.05,-1.35,-1.45,-0.73
O=c1[nH]c(Oc2cnn(Cc3ccccc3)c2)nc2cnccc12,0.64,-2.42,0.14,-0.09,0.35,0.33,-1.07,0.34
CC(=O)N[C@@H](CC(=O)O)C(=O)N[C@@H](CCC(=O)O)C(=O)N[C@H](C(=O)N[C@H](C=O)CC(=O)O)C(C)C,-0.28,-1.5,-0.58,-0.17,-0.28,-0.74,-1.77,-1.09
Cc1nc(N)c2nnn(C[C@H]3CN(Cc4nccs4)CCO3)c2n1,0.44,-3.68,-0.07,-0.32,-0.34,0.04,-1.7,1.36
Cc1ccc(C(=O)Nc2ccc(S(=O)(=O)O)c3cc(S(=O)(=O)O)cc(S(=O)(=O)O)c23)cc1NC(=O)c1cccc(NC(=O)Nc2cccc(C(=O)Nc3cc(C(=O)Nc4ccc(S(=O)(=O)O)c5cc(S(=O)(=O)O)cc(S(=O)(=O)O)c45)ccc3C)c2)c1,0.88,-5.41,-2.98,-1.4,-0.55,-0.68,0,-1.19
CCN(c1cc(C#CCN2CCOCC2)cc(C(=O)NCc2c(C)cc(C)[nH]c2=O)c1C)[C@H]1CC[C@H](N(C)CCOC)CC1,0.47,-1.47,0.53,0.46,-0.17,0.04,-0.54,-0.98
COc1cc2c(NC3CCN(C4CCCCC4)CC3)nc(N3CCCN(C(C)C)CC3)nc2cc1OCCCN1CCCCC1,0.29,-1.02,0.48,0.1,0.08,-0.69,0.32,0.36
O=C(O)CCNC(=S)NCCCC[C@H](NS(=O)(=O)c1cccc(F)c1)C(=O)N[C@@H](Cc1c[nH]c2ccccc12)C(=O)NC1CCC1,0.2,-3.5,-0.16,-0.24,-0.19,0.22,-2.13,-1.96
O=C(O)C1=CCCN(CCON=C(c2ccccc2)c2ccccc2)C1,0.08,-0.61,0.73,-0.14,0,0.02,-1.31,1.41
O=c1cc(-c2ccc(O)cc2)oc2c(CN3CCN(Cc4cccs4)CC3)c(O)cc(O)c12,2.39,-1.3,1.5,-0.79,2.99,-1.64,3.95,2.2
O=C(NC1CCC1)c1ccc2nc(-c3cccc(NS(=O)(=O)NCCN4CCCCC4)c3)cn2c1,0.57,-2.44,0.18,-0.21,-0.29,0.15,-2.15,0.09
COCCOc1cc(CC2CCN(CCc3ccc4c(c3)C(=O)CCO4)CC2)ccc1Br,0.83,-2.23,0.15,-0.07,-0.17,0.56,-2.41,-0.98
COc1ncc(C)c(-c2ccc3c(c2)[nH]c(=O)c2cnn([C@H]4CCOC4)c23)c1C,1.31,-3.36,-0.21,-0.26,0.55,-0.06,-2.59,-0.98
N#Cc1c(N)[nH]c2cc(/C=C/c3cccc(F)c3)ccc12,1.1,3.17,2.67,-0.33,-0.5,1.9,0.33,1.03
Cc1noc2c1-c1ccccc1C(c1ccc(Cl)cc1)=N[C@H]2CC(N)=O,0.53,8.17,0.94,0.05,-0.25,0.12,-2.42,-0.29
CCC(=O)N[C@H]1CC[C@@H](C(=O)N(C)c2ccc(-c3nc4ccccc4o3)cc2)C1,0.54,0.67,-0.03,0.1,-0.48,-0.17,-0.05,-0.29
N[C@@H](CC(=O)Nc1ccc(Oc2cc(F)c(F)cc2Br)cc1)C(=O)O,0.75,-3.05,-0.04,0.11,-0.55,0.24,-2.19,0.54
CCCCCCCC(=O)N[C@H](CN1CCCC1)[C@H](O)c1ccc2c(c1)OCCO2,0.07,-0.36,-0.06,-0.32,-0.11,0.14,-1.58,-0.39
C[C@H](NC(=O)CCc1nc2ccccc2c(=O)[nH]1)c1ccccc1,0.18,0.84,0.79,0.42,-0.21,0.83,-1.25,0.31
